The text below walks through data of PubChem BioAssay (EPA / NIEHS).

Values joined by “and” are separate entries in the source; they are usually repeats but may differ in a detail not shown here. Equal values may be shown once. Results filed as inconclusive are left out. Active and inactive are the calls of the source. Rule for the calls, unless noted: active = hit-call score of the fitted dose curve at least 0.9, where 1 is the maximum; inactive = score below 0.9.

Read-out in assay [1]: Interleukin-8 (IL8), CXCL8 (gene 3576)
The experiment in a line: BSK_3C_IL8: BioMAP Diversity Plus: 3C Assay for Interleukin-8 (IL8) Biomarker Activity (AID 2283020). The note with it: primary human endothelial cells (HUVEC); actives raise or lower the signal. A digest of the protocol:
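ELISA read-out of IL-8 from human umbilical vein endothelium, measured 24 h after chemical dosing. Activity is expressed relative to DMSO negative control, with both increases and decreases fitted.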

Read-out in assay [2]: Monokine induced gamma interferon (MIG), CXCL9 (gene 4283)
As to the kind of experiment: BSK_3C_MIG: BioMAP Diversity Plus: 3C Assay for Monokine induced gamma interferon (MIG) Biomarker Activity (AID 2283021). The settings on record: primary human endothelial cells (HUVEC); actives raise or lower the signal. In outline:
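Read-out is ELISA detection of MIG on human umbilical vein endothelial cells, taken 24 h after dosing. Gain or loss of signal was scored relative to DMSO controls using bidirectional curve fitting.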

The target in assay [3] is human Vitamin D Receptor (VDR), VDR (gene 7421) (UniProt P11473). As to the kind of experiment: ATG_VDR_TRANS: Attagene TRANS-FACTORIAL HepG2 Assay for human Vitamin D Receptor (VDR) (AID 2283022; active = hit-call score of the fitted dose curve at least 0.9, where 1 is the maximum). A digest of the protocol: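 HepG2 cells were transiently transfected with GAL4-UAS reporter units and a chimeric VDR-Gal4 construct, then dosed for 24 hours. Reporter mRNA was quantified by RT-PCR, fluorescent labeling, HpaI digestion and capillary electrophoresis; gain of signal analysed vs DMSO.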

Assay [4] is described as follows: BSK_3C_SRB: Viability Assessment in the BioMAP Diversity Plus: 3C Assay (AID 2283023).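 Note: fitted both ways against DMSO so a hit may be signal rise or drop.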 The settings on record: primary human endothelial cells (HUVEC). A digest of the protocol: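 Human umbilical vein endothelial cells in the 3C system, treated 24 h. Total protein measured by 0.1% sulforhodamine B staining after 10% TCA fixation, read at 560 nm; bidirectional fit versus DMSO.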

Read-out in assay [5]: Matrix Metallopeptidase 1 (MMP1), MMP1 (gene 4312)
The experiment in a line: BSK_BE3C_MMP1: BioMAP Diversity Plus: BE3C Assay for Matrix Metallopeptidase 1 (MMP1) Biomarker Activity (AID 2283024). The settings on record: primary human bronchial epithelial cells; actives raise or lower the signal. A digest of the protocol:
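Human bronchial epithelial cells (BE3C system) exposed to compound for 24 h; MMP1 then quantified by ELISA. Activity was fitted in both directions relative to DMSO.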

Read-out in assay [6]: Pselectin, SELP (gene 6403)
As to the kind of experiment: BSK_4H_Pselectin: BioMAP Diversity Plus: 4H Assay for Pselectin Biomarker Activity (AID 2283026). The settings on record: primary human endothelial cells (HUVEC); actives raise or lower the signal. In outline:
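ELISA read-out of P-selectin on human umbilical vein endothelium after 24 h of dosing. Values derive from bidirectional fitting relative to DMSO. Parallel SRB protein staining flagged overt cytotoxicity.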

The nature of assay [7]: BSK_4H_SRB: Viability Assessment in the BioMAP Diversity Plus: 4H Assay (AID 2283027).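 For AC50: curves fitted both ways versus DMSO so AC50 may be loss or gain.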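 Note: cells exposed to compound for 24 h before staining.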 The note with it: primary human endothelial cells (HUVEC). A digest of the protocol: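 Human umbilical vein endothelial cells, 24 h after chemical dosing; total protein measured by 0.1% sulforhodamine B staining after 10% TCA fixation, read at 560 nm. Bidirectional fitting against DMSO.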

A short description of assay [8]: BSK_BE3C_SRB: Viability Assessment in the BioMAP Diversity Plus: BE3C Assay (AID 2283028). The note with it: primary human bronchial epithelial cells. A digest of the protocol:
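Human bronchial epithelial primary cells in confluent culture, 24 h after chemical dosing; total protein by 0.1% SRB staining after 10% TCA fixation, read at 560 nm. Bidirectional fitting versus DMSO baseline.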

Read-out in assay [9]: Thrombomodulin, THBD (gene 7056)
As to the kind of experiment: BSK_3C_Thrombomodulin: BioMAP Diversity Plus: 3C Assay for Thrombomodulin Biomarker Activity (AID 2283029). The settings on record: primary human endothelial cells (HUVEC); actives raise or lower the signal. In outline: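 Read-out is ELISA of thrombomodulin on human umbilical vein endothelium 24 h after chemical dosing. Gain or loss of signal is scored relative to DMSO. Overt cytotoxicity is checked in parallel cultures by sulforhodamine B staining.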

Read-out in assay [10]: Urokinase-type plasminogen activator receptor (uPAR), PLAUR (gene 5329)
The experiment in a line: BSK_4H_uPAR: BioMAP Diversity Plus: 4H Assay for Urokinase-type plasminogen activator receptor (uPAR) Biomarker Activity (AID 2283030). The note with it: primary human endothelial cells (HUVEC); actives raise or lower the signal. In outline:
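Human umbilical vein endothelial cells in the 4H system, 24 h after chemical dosing. Cell-surface uPAR measured by ELISA, fitted in both directions versus DMSO; cytotoxicity checked by SRB total protein in parallel cultures.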

Read-out in assay [11]: Vascular endothelial growth factor receptor 2 (Homo sapiens) (UniProt P35968)
As to the kind of experiment: BSK_4H_VEGFRII: BioMAP Diversity Plus: 4H Assay for Vascular endothelial growth factor receptor 2 (VEGFR2) Biomarker Activity (AID 2283031).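 For AC50: cell-surface VEGFR2 protein level quantified by ELISA.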 The note with it: primary human endothelial cells (HUVEC); actives raise or lower the signal. A digest of the protocol:
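Primary human umbilical vein endothelial cells (4H system), 24 h exposure; cell-surface VEGFR2 measured by ELISA. Bidirectional fitting versus DMSO; cytotoxicity checked in parallel by SRB total-protein staining.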

Read-out in assay [12]: Human Leukocyte Antigen - DR isotype (HLADR), HLA-DRA (gene 3122)
The experiment in a line: BSK_BE3C_HLADR: BioMAP Diversity Plus: BE3C Assay for Human Leukocyte Antigen - DR isotype (HLADR) Biomarker Activity (AID 2283032). The note with it: primary human bronchial epithelial cells; actives raise or lower the signal. A digest of the protocol:
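ELISA read-out of HLA-DR on human lung bronchial epithelial primary cells, measured 24 h post-dosing. Both increases and decreases were scored relative to DMSO vehicle.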

Read-out in assay [13]: Vascular cell adhesion molecule 1 (VCAM1), VCAM1 (gene 7412)
The experiment in a line: BSK_4H_VCAM1: BioMAP Diversity Plus: 4H Assay for Vascular cell adhesion molecule 1 (VCAM1) Biomarker Activity (AID 2283033).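 For outcome: cell-surface VCAM-1 protein measured by ELISA.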 The note with it: primary human endothelial cells (HUVEC); actives raise or lower the signal. In outline:
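ELISA read-out of VCAM-1 on human umbilical vein endothelium 24 hours after chemical dosing; gain or loss of signal was fitted relative to DMSO, with sulforhodamine B staining of parallel cultures flagging overt cytotoxicity.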

Read-out in assay [14]: Monokine induced gamma interferon (MIG), CXCL9 (gene 4283)
The experiment in a line: BSK_BE3C_MIG: BioMAP Diversity Plus: BE3C Assay for Monokine induced gamma interferon (MIG) Biomarker Activity (AID 2283035). The settings on record: primary human bronchial epithelial cells; actives raise or lower the signal. In outline: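 Primary human bronchial epithelial cells treated for 24 h; MIG levels measured by ELISA, fitted bidirectionally versus DMSO. Parallel SRB total-protein staining assessed cytotoxicity.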

Read-out in assay [15]: Plasminogen activator inhibitor-1 (PAI1), SERPINE1 (gene 5054)
The experiment in a line: BSK_BE3C_PAI1: BioMAP Diversity Plus: BE3C Assay for Plasminogen activator inhibitor-1 (PAI1) Biomarker Activity (AID 2283037). The settings on record: primary human bronchial epithelial cells; actives raise or lower the signal. A digest of the protocol:
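Primary human lung bronchial epithelial cells; chemical dosing; 24 h; PAI-1 measured by ELISA; bidirectional fit referenced to DMSO as negative control.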

Read-out in assay [16]: urokinase plasminogen activator (uPA), PLAU (gene 5328)
The experiment in a line: BSK_BE3C_uPA: BioMAP Diversity Plus: BE3C Assay for urokinase plasminogen activator (uPA) Biomarker Activity (AID 2283038).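 Note: uPA protein level quantified by ELISA in cell cultures; uPA read one day after compound addition.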 The note with it: primary human bronchial epithelial cells; actives raise or lower the signal. In outline:
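Primary human bronchial epithelial cells, uPA measured by ELISA 24 h after dosing. Bidirectional change relative to DMSO; cytotoxicity checked in parallel cultures by sulforhodamine B total-protein staining.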

Read-out in assay [17]: Urokinase-type plasminogen activator receptor (uPAR), PLAUR (gene 5329)
As to the kind of experiment: BSK_BE3C_uPAR: BioMAP Diversity Plus: BE3C Assay for Urokinase-type plasminogen activator receptor (uPAR) Biomarker Activity (AID 2283039).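 Note: cells exposed to compound for one day before measurement.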 The settings on record: primary human bronchial epithelial cells; actives raise or lower the signal. In outline: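 Human bronchial epithelial primary cells; chemical exposure 24 h; uPAR by ELISA; bidirectional fit vs DMSO control.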

Read-out in assay [18]: Interferon-gamma inducible Protein 10 (IP10), CXCL10 (gene 3627)
As to the kind of experiment: BSK_BE3C_IP10: BioMAP Diversity Plus: BE3C Assay for Interferon-gamma inducible Protein 10 (IP10) Biomarker Activity (AID 2283034). The note with it: primary human bronchial epithelial cells; actives raise or lower the signal. In outline:
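Chemical is dosed onto human lung bronchial epithelial primary cells, cultures are incubated 24 h, and IP-10 is then quantified by ELISA. Gain or loss of signal is fitted in both directions relative to DMSO.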

human Vitamin D Receptor (VDR), VDR (gene 7421), sequence (P11473 whole entry, looked up, the tested form may be a part): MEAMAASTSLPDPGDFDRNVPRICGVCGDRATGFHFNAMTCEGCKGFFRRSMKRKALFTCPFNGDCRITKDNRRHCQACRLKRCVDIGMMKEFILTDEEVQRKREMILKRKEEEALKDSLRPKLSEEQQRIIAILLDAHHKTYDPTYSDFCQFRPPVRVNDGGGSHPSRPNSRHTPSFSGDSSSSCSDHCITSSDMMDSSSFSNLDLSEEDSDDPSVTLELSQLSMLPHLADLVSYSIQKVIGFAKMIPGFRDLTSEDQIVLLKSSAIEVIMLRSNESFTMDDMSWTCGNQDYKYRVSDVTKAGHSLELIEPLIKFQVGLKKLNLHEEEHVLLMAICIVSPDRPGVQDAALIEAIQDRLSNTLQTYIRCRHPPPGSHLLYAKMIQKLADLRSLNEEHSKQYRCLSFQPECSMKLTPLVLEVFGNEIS

For the compound `FC(F)(F)C(F)(F)C(F)(F)C(F)(F)C(F)(F)CCI`, the result in assay [1], in [2], in [3], in [4], in assay [6] and in [7] was inactive. For the same compound, the result in assay [8], in assay [9], in [10], in assay [11], in assay [12] and in assay [13] was inactive. The result in assay [14], in assay [15], in assay [16] and in [17] was inactive. For the same compound, the AC50 in [5] is 30 µM (active) and 19.5 µM (active).

For the compound `FC(F)(F)C(F)(F)C(F)(F)C(F)(F)C(F)(F)C(F)(F)CCS`, the result in [1], in assay [2], in assay [3], in assay [4], in assay [5] and in assay [6] was inactive. The result in [7], in assay [8], in assay [9], in [10], in [11] and in assay [12] was inactive. For the same compound, the result in [13], in assay [14], in assay [15] and in [16] was inactive.

`O=C(O)C(F)(F)C(F)(F)C(F)(F)C(F)(F)F`: the result in [1], in assay [2], in assay [3], in [4], in assay [5] and in assay [6] was inactive. In addition, the result in [7], in assay [8], in assay [10], in [11], in assay [12] and in assay [13] was inactive. The result in assay [18], in [14], in assay [15], in assay [16] and in assay [17] was inactive.

Turning to `O=C(O)C(F)(F)C(F)(F)C(F)F`, the result in assay [1], in assay [2], in assay [3], in assay [4], in assay [5] and in assay [6] was inactive. Besides, the result in assay [7], in [8], in assay [10], in [11], in assay [12] and in assay [13] was inactive. In addition, the result in assay [14], in assay [15] and in [16] was inactive.

For `OCCCC(F)(F)C(F)(F)C(F)(F)F`, the result in [1], in [2], in assay [3], in [4], in [5] and in assay [6] was inactive. Besides, the result in assay [7], in assay [8], in [10], in assay [11], in assay [12] and in [13] was inactive. Moreover, the outcome in assay [18], in assay [14], in assay [15] and in assay [16] was inactive.

`FC(F)(F)C(F)(F)C(F)(F)CI`: the outcome in [1], in assay [2], in [3], in assay [4], in assay [5] and in assay [6] was inactive. The result in assay [7], in assay [8], in assay [9], in assay [10], in assay [11] and in assay [12] was inactive. For the same compound, the result in [13], in assay [14] and in assay [15] was inactive.

As to `O=C(O)C(F)(F)C(F)(F)C(F)(F)C(F)(F)C(F)(F)C(F)(F)C(F)(F)C(F)(F)C(F)(F)C(F)(F)C(F)(F)C(F)(F)F`, the AC50 in assay [1] was 23.6 µM (active) and 8.82 µM (active); in [7], 21.7 µM (active) and 18 µM (active); in assay [11], 22 µM (active) and 11.1 µM (active); in [13], 3.66 µM (active) and 1.18 µM (active). The outcome in assay [2], in assay [3], in [4], in assay [5], in assay [6] and in [8] was inactive. Moreover, the result in assay [10], in [12], in assay [14], in [15] and in assay [17] was inactive.

Usually AC50 stands for the concentration at which the activity in the assay is half-maximal.
